Source: PubChem BioAssay (SRMLSC)
Spn DPM-DC inh – S. pneumoniae DPM-DC inhibitors, primary screen, biochemical, PK/LDH-coupled NADH fluorescence | diphosphomevalonate decarboxylase (Streptococcus pneumoniae D39) | purified DPM-DC | calls only at 10 µM | actives 0.49% (n = 65,000) | AID 556, 2006;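 active means the 320 compounds with the highest percent inhibition in the single-dose primary screen, excluding strongly autofluorescent ones, cut at about 32% in these data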;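 further: kinetic rate of NADH fluorescence loss reporting ADP formed by the decarboxylase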
NADH coupling – inhibitors of PK/LDH coupling enzymes, profiling panel, artefact control, biochemical, MLSMR library | coupled PK/LDH NADH assays, four targets | IC50, µM (top dose mostly 10 µM) | actives 0.02% (n = 65,000) | AID 774, 2007;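 active means single-dose screening hits from any of four coupled enzyme assays that gave an IC50 when retested across doses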;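 further: the DPM-DC format reads NADH fluorescence rather than 340 nm absorbance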
Autofluor 339 – intrinsic fluorescence of library compounds, ex339/em460 – biochemical, MLSMR library, data from DPM-DC assay, artefact control, profiling panel; compound autofluorescence, ex339/em460 nm, NADH buffer; active compounds read high; 1 = no-compound wells, NADH background; fluorescence fold increase at 10 µM; actives 5.5% (n = 65,000); AID 709, 2007;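 active means at 10 µM, mean starting fluorescence two-fold or more over control wells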;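 further: signal is the first read of a kinetic run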
Spn MK inh – S. pneumoniae MK inhibitors, primary screen, biochemical, PK/LDH-coupled NADH absorbance | mevalonate kinase [Streptococcus pneumoniae D39] | purified MK, PK/LDH-coupled NADH absorbance 340 nm | inhibition, % at 10 µM | actives 0.48% (n = 65,000) | AID 555, 2006;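 active means ranked among the strongest by inhibition in the single 10 µM screen, a fixed top-ranked set picked for dose follow-up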
Abs 340nm – compound light absorbance at 340 nm, profiling panel, artefact control, biochemical, MLSMR library, data from PS, PMK, MK assays | compound absorbance at 340 nm, fold over control | fold change at 10 µM | 65,000 tested, under 10 active;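 active means at 10 µM dose, initial 340 nm absorbance at least 2 fold that of control wells; inactive means change under 2 fold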;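 further: initial absorbance extrapolated from kinetic A340 decline of NADH oxidation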
PMK inhibit – S. pneumoniae PMK inhibitors, primary screen, biochemical, mevalonate pathway, pilot trial included | AID 539, 2006 | phosphomevalonate kinase (Streptococcus pneumoniae D39) | actives 0.49% (n = 65,000) | purified PMK, PK/LDH-coupled NADH absorbance 340 nm | inhibition, % at 10 µM;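 active means top-ranked compounds by inhibition in the single 10 µM screen, taking a fixed number of the strongest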
Numbers stand for hits. Rows were chosen to be rich in hits. Some 6.8% of all compounds tested hit in one or more screens of this group.

Results for O=C(NCc1ccco1)c1cnn2c(C(F)F)cc(-c3ccccc3)nc12 ?
Spn DPM-DC inh: inactive; NADH coupling: inactive; Autofluor 339: 2.1; Spn MK inh: inactive; Abs 340nm: inactive; PMK inhibit: inactive

Results for COc1ccc(CCNC(=O)CSc2nc(-c3ccco3)cc(C(F)(F)F)n2)cc1OC ?
Spn DPM-DC inh: inactive; NADH coupling: inactive; Autofluor 339: inactive; Spn MK inh: inactive; Abs 340nm: inactive; PMK inhibit: inactive

Results for COCCn1c(C)cc2c(c1=O)C(c1ccccc1F)C(C#N)=C(N)O2 (configuration not stated) ?
Spn DPM-DC inh: inactive; NADH coupling: inactive; Autofluor 339: inactive; Spn MK inh: inactive; Abs 340nm: inactive; PMK inhibit: 26.0

Results for Cc1cc(C)c2c(N)c(S(=O)(=O)c3ccccc3)sc2n1 ?
Spn DPM-DC inh: inactive; NADH coupling: inactive; Autofluor 339: inactive; Spn MK inh: inactive; Abs 340nm: inactive; PMK inhibit: inactive

What do the screens show for `CCC(C)(C(=O)NC1CCCCC1)N(C(=O)C1CCC(=O)N1)c1ccc(C)cc1` (configuration not stated)?
Spn DPM-DC inh: inactive; NADH coupling: inactive; Autofluor 339: inactive; Spn MK inh: inactive; Abs 340nm: inactive; PMK inhibit: inactive

How did CC(C)n1c(-c2ccc(N(C)C)cc2)nc2ccccc21 do in these assays?
NADH coupling: inactive; Autofluor 339: 3.8; Spn MK inh: inactive; Abs 340nm: inactive; PMK inhibit: inactive

What do the screens show for `COc1ccc2nc(/N=C(\N)NC(=O)C(C)(C)C)nc(C)c2c1`?
Spn DPM-DC inh: inactive; NADH coupling: inactive; Autofluor 339: inactive; Spn MK inh: inactive; Abs 340nm: inactive; PMK inhibit: inactive

What do the screens show for `O=C(O)c1cccn2c(=O)c3ccccc3nc12`?
Spn DPM-DC inh: active; NADH coupling: 54µM; Autofluor 339: inactive; Spn MK inh: inactive; Abs 340nm: inactive; PMK inhibit: inactive

What do the screens show for `COc1cc2c(cc1OC)-c1cc(NCc3ccccn3)nc(=O)n1CC2`?
NADH coupling: inactive; Autofluor 339: 3.4; Spn MK inh: 52; Abs 340nm: inactive; PMK inhibit: inactive

How did COc1ccc(NC(=O)Cn2nnc(-c3ccccc3NC(=O)c3cccs3)n2)cc1 do in these assays?
NADH coupling: inactive; Autofluor 339: 3.55; Spn MK inh: inactive; Abs 340nm: inactive; PMK inhibit: inactive

Results for CCOC(=O)c1ccc2c(c1)nc(SCc1cn3ccsc3n1)n2CC ?
Spn DPM-DC inh: inactive; NADH coupling: inactive; Autofluor 339: inactive; Spn MK inh: inactive; Abs 340nm: inactive; PMK inhibit: inactive

How did CC(C)NC(=O)Cn1cc(C#N)c2cc(Br)ccc21 do in these assays?
Spn DPM-DC inh: inactive; NADH coupling: inactive; Autofluor 339: inactive; Spn MK inh: inactive; Abs 340nm: inactive; PMK inhibit: inactive

Results for COc1nc2c(C)cccc2cc1-c1noc(-c2ccncc2)n1 ?
Spn DPM-DC inh: inactive; NADH coupling: inactive; Autofluor 339: inactive; Spn MK inh: inactive; Abs 340nm: inactive; PMK inhibit: inactive

How did Cc1cc(NC(=O)c2cc(-c3cccs3)nc3ccccc23)no1 do in these assays?
NADH coupling: inactive; Autofluor 339: 2; Spn MK inh: inactive; Abs 340nm: inactive; PMK inhibit: inactive

What do the screens show for `Cn1c(C(=O)N2CCN(c3ccccn3)CC2)cc2c(=O)n(C)c3ccccc3c21`?
Spn DPM-DC inh: inactive; NADH coupling: inactive; Autofluor 339: inactive; Spn MK inh: inactive; Abs 340nm: inactive; PMK inhibit: inactive

What do the screens show for `Cc1ccc(C(=O)NCCN(C)C)c(C)c1`?
Spn DPM-DC inh: inactive; NADH coupling: inactive; Autofluor 339: inactive; Spn MK inh: inactive; Abs 340nm: inactive; PMK inhibit: inactive

How did CNc1nnc(-c2cc3ccccc3oc2=O)s1 do in these assays?
Spn DPM-DC inh: inactive; NADH coupling: inactive; Autofluor 339: 2.3; Spn MK inh: inactive; Abs 340nm: inactive; PMK inhibit: inactive

What do the screens show for `CCn1c(SCC(=O)c2ccccc2)nc2c(c1=O)SC(C)C2` (configuration not stated)?
Spn DPM-DC inh: inactive; NADH coupling: inactive; Autofluor 339: inactive; Spn MK inh: 40.0; Abs 340nm: inactive; PMK inhibit: inactive

What do the screens show for `Cc1nnc(SCCN2CCOCC2)n1C`?
Spn DPM-DC inh: inactive; NADH coupling: inactive; Autofluor 339: inactive; Spn MK inh: 52; Abs 340nm: inactive; PMK inhibit: inactive

How did CCC(=O)Nc1nc2ccccc2n1Cc1ccc(C)cc1 do in these assays?
Spn DPM-DC inh: inactive; NADH coupling: inactive; Autofluor 339: inactive; Spn MK inh: inactive; Abs 340nm: inactive; PMK inhibit: inactive

Results for COc1cc(NS(C)(=O)=O)c(OC)cc1NC(=O)c1ccccc1 ?
Spn DPM-DC inh: inactive; NADH coupling: inactive; Autofluor 339: inactive; Spn MK inh: inactive; Abs 340nm: inactive; PMK inhibit: inactive

How did COCc1cc(C)nc2sc(C(=O)N3CCN(c4ccccc4)CC3)c(N)c12 do in these assays?
Spn DPM-DC inh: inactive; NADH coupling: inactive; Autofluor 339: inactive; Spn MK inh: inactive; Abs 340nm: inactive; PMK inhibit: inactive

Results for COC(=O)C1(CCSC)NC(c2ccco2)C2C(=O)N(C)C(=O)C21 (configuration not stated) ?
Spn DPM-DC inh: inactive; NADH coupling: inactive; Autofluor 339: inactive; Spn MK inh: inactive; Abs 340nm: inactive; PMK inhibit: inactive

Results for COC(=O)c1[nH]c2cc(OC)ccc2c1N ?
NADH coupling: inactive; Autofluor 339: 3.8; Spn MK inh: inactive; Abs 340nm: inactive; PMK inhibit: inactive

What do the screens show for `CCCOC(=O)C1=C(C)NC2=C(C(=O)CCC2)C1c1cccc(OC)c1OC` (configuration not stated)?
NADH coupling: inactive; Autofluor 339: 2.25; Spn MK inh: inactive; Abs 340nm: inactive; PMK inhibit: inactive

Results for Cc1nc2ccccc2n2c(O)c(CC(=O)O)cc12 ?
Spn DPM-DC inh: inactive; NADH coupling: inactive; Autofluor 339: inactive; Spn MK inh: inactive; Abs 340nm: inactive; PMK inhibit: 42

What do the screens show for `COCc1cc(C)c2c(N)c(C#N)sc2n1`?
NADH coupling: inactive; Autofluor 339: 2.4; Spn MK inh: inactive; Abs 340nm: inactive; PMK inhibit: inactive

Results for COc1cc2c(cc1OC)-c1cc(Nc3ccc4c(c3)OCCO4)nc(=O)n1CC2 ?
Spn DPM-DC inh: inactive; NADH coupling: inactive; Autofluor 339: inactive; Spn MK inh: inactive; Abs 340nm: inactive; PMK inhibit: inactive

What do the screens show for `CCOC(=O)c1[nH]c2ccc(OC)cc2c1NC(=O)CN1CCC2(CC1)OCCO2`?
NADH coupling: inactive; Autofluor 339: 3.9; Spn MK inh: inactive; Abs 340nm: inactive; PMK inhibit: inactive

What do the screens show for `Cc1ccc(C2C3=C(CC(C)(C)CC3=O)NC3=C2C(=O)CC(C)(C)C3)o1`?
Spn DPM-DC inh: inactive; NADH coupling: inactive; Autofluor 339: inactive; Spn MK inh: inactive; Abs 340nm: inactive; PMK inhibit: inactive

What do the screens show for `Cc1cccn2c(=O)c3cc(C(=O)N4CCN(C(=O)c5ccco5)CC4)n(C)c3nc12`?
NADH coupling: inactive; Autofluor 339: 4.95; Spn MK inh: inactive; Abs 340nm: inactive; PMK inhibit: inactive
